According to PubChem BioAssay (NCI):
The panel holds about 83,000 compounds, 20% with a hit somewhere; the sample as a whole holds those more often.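 Testing used 96-well plates and a 48-hour single-concentration exposure. Example: -40 means 40% of the starting cells died.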 Values without a mark were called inactive. Active and inactive are the calls of the source. Rule for the calls: active = growth percent below 10; inactive = the rest.

Legend:
Test in all cases: NCI-60 one-dose screen, 48 h (100 = growth as untreated, 0 = no growth, -100 = all killed)
[1] = test system: NCI-H23 lung; conditions: 10 µM unless noted
[2] = test system: NCI-H226 lung; conditions: 10 µM unless noted
[3] = test system: NCI-H322M lung; conditions: 10 µM unless noted
[4] = test system: HOP-62 NSCLC; conditions: 10 µM unless noted
[5] = test system: NCI-H460 lung; conditions: 10 µM unless noted
[6] = test system: HOP-92 NSCLC; conditions: 10 µM unless noted
[7] = test system: NCI-H522 lung; conditions: 10 µM
[8] = test system: 786-0 renal; conditions: 10 µM unless noted
[9] = test system: COLO 205 colon; conditions: 10 µM unless noted
[10] = test system: K-562 leukemia; conditions: 10 µM unless noted
[11] = test system: MALME-3M melanoma; conditions: 10 µM unless noted
[12] = test system: MDA-MB-231 breast; conditions: 10 µM unless noted
[13] = test system: SF-268 CNS; conditions: 10 µM unless noted
[14] = test system: SF-295 CNS; conditions: 10 µM unless noted
[15] = test system: SF-539 CNS; conditions: 10 µM unless noted
[16] = test system: UACC-257 melanoma; conditions: 10 µM unless noted
[17] = test system: M14 melanoma; conditions: 10 µM unless noted
[18] = test system: DU-145 prostate; conditions: 10 µM unless noted
[19] = test system: RXF 393 renal; conditions: 10 µM unless noted
[20] = test system: A549/ATCC NSCLC; conditions: 10 µM unless noted

SMILES | growth [1] [%] | growth [2] [%] | growth [3] [%] | growth [4] | growth [5] | growth [6] | growth [7] | growth [8] | growth [9] | growth [10] | growth [11] [%] | growth [12] [%] | growth [13] [%] | growth [14] | growth [15] | growth [16] [%] | growth [17] [%] | growth [18] | growth [19] [%] | growth [20] [%]
COc1ccc(C(=O)COc2cccc(/C=C3\COc4ccc5ccccc5c4C3=O)c2)cc1 | 59.5 | 72.7 | 147 | 96.5% | 62% | 33.8% | 44.1% | 83% | 123% | 47.8% | 72 | 53.7 | 83.8 | 107% | 16% | 79.4 | 91.2 |  |  | 
CC1Cc2ccccc2N1C(=O)c1ccc(C(=O)c2ccccc2)cc1 (stereo not given) | 98.3 | 78.1 | 91.2 | 80.5% | 99.3% | 92% | 77.3% | 86.7% | 97.1% | 85.6% | 73 | 91.3 | 92.1 | 84% | 96.3% | 30.1 | 83.5 | 79.7% |  | 
O=C(COc1cccc(/C=C2\Cc3ccccc3C2=O)c1)c1ccc(Cl)cc1 | 96.1 | 105 | 131 | 98% | 117% | 86.6% | 81.1% | 97.8% | 142% | 100% | 90 | 84.1 | 117 | 124% | 95.6% | 96.4 | 105 |  |  | 
C[N+]1(C)C2CC[C@@H]1CC(OC(=O)C(O)c1ccccc1)C2 (stereo not given in full) | 95.9 | 84.7 | 97.8 | 117% | 119% | 91.4% | 110% | 104% | 129% |  | 94.1 | 107 | 114 | 104% | 108% | 110 | 105 | 127% | 111 | 
COc1ccc2cc(-c3nc4ccccc4[nH]3)c(=O)oc2c1 | 93.1 | 97.5 | 96.3 | 93.9% | 101% | 80.3% | 88.7% | 98% | 119% | 96.8% | 103 | 104 | 110 | 105% | 98.8% | 45.9 | 93.7 | 114% |  | 
O=C(c1ccc(N2CCOCC2)cc1[N+](=O)[O-])N1CCOCC1 | 97.2 | 97.9 | 111 | 94.8% | 116% | 94.3% | 94% | 102% | 87.1% | 159% | 103 | 134 | 110 | -38.9% (active) | 107% | 43.9 | 107 | 114% |  | 
COc1ccc2c(c1)C(=Nc1cc(OC)c(OC)c(OC)c1)C(=O)N2 | 96.6 | 97.1 | 108 | 36.1% | 116% | 56.8% | 89.9% | 104% | 92.5% | 102% | 90.8 | 103 | 98 | 171% | 103% | 102 | 101 |  |  | 
CCSc1ncc(Br)c(Sc2nc(N)nc3nc[nH]c23)n1 | 37.9 | 65.4 | 89.1 | 31.8% | 46.6% | 31.6% | 59% | 33.6% | 110% | 26.6% | 36.2 | 40.9 | 44.8 | 38.6% | 60.1% |  | 31.7 | 43.1% |  | 
COCCCNS(=O)(=O)c1ncnc2nc[nH]c12 | 96.4 | 134 | 119 | 93.4% | 105% | 120% | 119% | 98.9% | 112% | 109% | 107 | 124 | 106 | 129% | 99.1% |  | 92.6 | 98.5% |  | 
CCOC(=O)c1sc(NC(=O)COc2ccc(/C=C3\CCc4cc(OC)ccc4C3=O)cc2)nc1C | 96.6 | 92.2 | 96.5 | 103% | 111% | 106% | -2.75% (active) | 90.7% | 137% | 71.7% |  | 94.1 | 80.1 | 118% | 95.1% | 93.7 | 106 |  |  | 
O=C(O)C1CCN(S(=O)(=O)c2ccc(-c3ccccc3)cc2)CC1 | 98.3 | 90.6 | 124 | 112% | 112% | 90.8% | 92.9% | 103% | 111% | 109% | 127 | 98.7 | 108 | 192% | 109% | 56.2 | 109 | 114% |  | 
Cc1ccc(-c2cc(-c3ccccc3)n(-c3ccccc3)n2)cc1 | 95.9 | 97.9 | 97.3 | -2.85% (active) | 104% | 108% | 79% | 92.9% | 112% | 81.2% | 87.6 | 112 | 98.3 | 156% | 115% | 98.1 | 110 |  |  | 
CCOC(=O)c1sc(NC(=O)COc2cccc(/C=C3\CCc4cc(OC)ccc4C3=O)c2)nc1C | 89.5 | 85.2 | 99.8 | 96.5% | 80.8% | 72.5% | 43.9% | 88.1% | 135% | 5.6% (active) | 77.1 | 89.2 | 69.4 | 90.3% | 26.4% | 84.2 | 89 |  |  | 
c1ccc2nc(N/N=C3\CCCCC3C3CCCCC3)ccc2c1 (stereo not given) | 40.1 | 53.8 | 64.5 | 8.28% (active) | 39.7% | -11.3% (active) | 60% | 48.6% | 41% | 12.3% | 46.6 | 60.8 | 66.8 | 25.9% | 58.8% | 72.1 | 72.1 |  |  | 
c1ccc(N2c3nc4ccccc4cc3Sc3cc4ccccc4nc32)nc1 | 93.7 | 84.9 | 83.6 | 90.8% | 111% | 39% | 98.1% | 92.9% | 141% | 85.7% |  | 68.4 | 80.8 | 96.1% | 111% | 87.8 | 109 |  |  | 
COc1cccc(C2=NN(C(C)=O)C(c3cc(OC)c(OC)c(OC)c3)C2)c1 (stereo not given) | 52 | 90.1 | 77 | 31.5% | -0.923% (active) | -0.613% (active) | -38% (active) | 30% | 22.2% | 9.66% (active) | 65.9 | 41.3 | 38.6 | 193% | 7.59% (active) | 48.3 | 16.8 |  |  | 
COc1cc(/C=N/NC(=O)c2ccc(C(F)(F)F)nc2Nc2ccc(Cl)cc2C)ccc1O | 47.9 | 39.6 | 25.5 | 9.04% (active) | 24.5% | 40% | 44.6% | 4.66% (active) | 51.8% | 15.2% | 15.1 | 53.1 | 34.9 | 7.59% (active) | 30.4% | 57.2 | 50.9 |  |  | 
O=Nc1c2cccnc2n2nnc3ccc(Cl)cc3c12 | 66.4 | 85.9 | 107 | 115% | 27.7% | -40.5% (active) | -71.5% (active) | 59% | -5.58% (active) |  | 23.7 | 13.9 | 48.7 | 90.3% | 91.4% | 28.6 | 81.5 | -10.6% (active) |  | 
N#Cc1c(-c2ccccc2)cc(-c2ccccc2)n(CC(=O)O)c1=O | 70.2 | 75.2 | 96.9 | 53.8% | 40.7% | 61.7% |  | 62.9% | 68.4% | 21.1% | 56.2 | 60.3 | 67.2 | 36.8% | 66.5% | 64.4 |  | 87.5% | 62.3 | 51.9
COC(=O)c1cc2oc(/C=N\NC(=O)c3cc4oc(C)c(C)c4[nH]3)cc2[nH]1 | 104 | 117 | 106 | 110% | 111% | -34.1% (active) |  | 107% | 94% | 84.1% | 82.5 | 107 | 106 | 84.2% | 101% | 114 |  | 147% | 101 | 112
